Results on one compound are retold here after ChEMBL document CHEMBL1961873, “Compounds: GSK PKIS; Assays: Nanosyn kinase panel” (2012).

Assay [1] has as its target Sphingosine kinase 1 (Homo sapiens) (UniProt Q9NYA1). The note with it: at 1 µM.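 Note: mean SPHK1 inhibition value reported from the GSK PKIS kinase panel screen.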
Assay [2] deals with T1, Sphingosine kinase 2 (Homo sapiens) (UniProt Q9NRA0).
T1 sequence (whole entry): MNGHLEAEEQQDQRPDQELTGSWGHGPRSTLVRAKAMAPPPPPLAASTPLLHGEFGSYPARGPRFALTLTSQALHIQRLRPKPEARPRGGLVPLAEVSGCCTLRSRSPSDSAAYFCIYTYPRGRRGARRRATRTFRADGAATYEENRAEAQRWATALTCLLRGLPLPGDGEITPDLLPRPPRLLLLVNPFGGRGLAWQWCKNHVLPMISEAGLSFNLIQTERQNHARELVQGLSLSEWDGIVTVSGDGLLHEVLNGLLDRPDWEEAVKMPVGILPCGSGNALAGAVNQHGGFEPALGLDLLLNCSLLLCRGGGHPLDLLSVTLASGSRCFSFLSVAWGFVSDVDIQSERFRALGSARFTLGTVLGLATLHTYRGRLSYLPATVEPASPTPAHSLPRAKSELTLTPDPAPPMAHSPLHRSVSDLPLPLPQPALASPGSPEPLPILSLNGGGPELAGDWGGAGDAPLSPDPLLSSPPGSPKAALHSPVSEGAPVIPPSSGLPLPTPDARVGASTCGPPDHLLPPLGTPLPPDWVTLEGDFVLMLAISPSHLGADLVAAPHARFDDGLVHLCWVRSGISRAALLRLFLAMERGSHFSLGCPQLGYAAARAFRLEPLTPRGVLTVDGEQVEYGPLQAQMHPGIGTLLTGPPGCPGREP
The note with it: at 0.1 µM.

Assay [3] deals with T1, Sphingosine kinase 2 (Homo sapiens). The note with it: at 1 µM.
For assay [4], the target named is Casein kinase II subunit alpha (Homo sapiens) (UniProt P68400). The note with it: at 0.1 µM.
The target is the same in assay [5]. The note with it: at 1 µM.
Assay [6] deals with T2, Inhibitor of nuclear factor kappa-B kinase subunit alpha (Homo sapiens) (UniProt O15111).
T2 sequence (whole entry): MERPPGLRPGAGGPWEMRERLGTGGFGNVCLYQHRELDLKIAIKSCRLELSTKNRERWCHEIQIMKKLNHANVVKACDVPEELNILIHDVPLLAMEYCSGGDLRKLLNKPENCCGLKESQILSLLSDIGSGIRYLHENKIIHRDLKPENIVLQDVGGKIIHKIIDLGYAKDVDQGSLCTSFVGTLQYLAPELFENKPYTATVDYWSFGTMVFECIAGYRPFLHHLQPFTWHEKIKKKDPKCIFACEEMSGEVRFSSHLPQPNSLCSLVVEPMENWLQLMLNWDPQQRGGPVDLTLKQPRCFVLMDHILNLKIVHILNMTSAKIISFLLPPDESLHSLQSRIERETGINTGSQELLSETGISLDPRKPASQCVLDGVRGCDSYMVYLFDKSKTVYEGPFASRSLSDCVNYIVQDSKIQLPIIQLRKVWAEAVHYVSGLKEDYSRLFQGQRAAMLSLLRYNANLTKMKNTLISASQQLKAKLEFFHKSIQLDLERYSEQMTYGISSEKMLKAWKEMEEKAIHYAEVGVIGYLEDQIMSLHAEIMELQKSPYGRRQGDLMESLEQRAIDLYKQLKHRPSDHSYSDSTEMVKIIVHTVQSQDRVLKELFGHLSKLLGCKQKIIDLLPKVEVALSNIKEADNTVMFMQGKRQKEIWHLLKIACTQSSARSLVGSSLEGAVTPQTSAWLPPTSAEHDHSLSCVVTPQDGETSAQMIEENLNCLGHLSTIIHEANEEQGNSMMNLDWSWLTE
The note with it: at 0.1 µM.

For assay [7], the target named is T2, Inhibitor of nuclear factor kappa-B kinase subunit alpha (Homo sapiens). The note with it: at 1 µM.
For assay [8], the target named is T3, Inhibitor of nuclear factor kappa-B kinase subunit beta (Homo sapiens) (UniProt O14920).
T3 sequence (whole entry): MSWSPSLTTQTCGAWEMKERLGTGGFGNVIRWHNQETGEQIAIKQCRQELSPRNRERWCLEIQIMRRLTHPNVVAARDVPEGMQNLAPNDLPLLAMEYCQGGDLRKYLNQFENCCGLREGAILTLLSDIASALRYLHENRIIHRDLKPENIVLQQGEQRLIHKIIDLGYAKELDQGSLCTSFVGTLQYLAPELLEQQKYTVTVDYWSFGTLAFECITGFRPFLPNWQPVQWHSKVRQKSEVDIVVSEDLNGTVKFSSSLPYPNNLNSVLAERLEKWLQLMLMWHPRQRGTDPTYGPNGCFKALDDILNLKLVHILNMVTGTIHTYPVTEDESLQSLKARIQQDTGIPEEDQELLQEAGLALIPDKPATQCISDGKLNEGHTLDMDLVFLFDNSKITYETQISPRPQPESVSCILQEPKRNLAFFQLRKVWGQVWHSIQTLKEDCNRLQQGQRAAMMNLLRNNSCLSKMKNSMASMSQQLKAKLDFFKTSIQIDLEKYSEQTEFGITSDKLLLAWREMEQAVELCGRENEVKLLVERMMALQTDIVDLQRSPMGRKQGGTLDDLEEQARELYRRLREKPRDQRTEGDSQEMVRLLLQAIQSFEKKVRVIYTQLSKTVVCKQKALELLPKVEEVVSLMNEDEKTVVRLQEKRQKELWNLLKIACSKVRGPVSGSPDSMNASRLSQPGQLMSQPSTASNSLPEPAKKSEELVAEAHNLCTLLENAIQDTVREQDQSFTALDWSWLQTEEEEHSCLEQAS
The note with it: at 0.1 µM.

For assay [9], the target named is T3, Inhibitor of nuclear factor kappa-B kinase subunit beta (Homo sapiens). The note with it: at 1 µM.
The target of assay [10] is T4, Inhibitor of nuclear factor kappa-B kinase subunit epsilon (Homo sapiens) (UniProt Q14164).
T4 sequence (whole entry): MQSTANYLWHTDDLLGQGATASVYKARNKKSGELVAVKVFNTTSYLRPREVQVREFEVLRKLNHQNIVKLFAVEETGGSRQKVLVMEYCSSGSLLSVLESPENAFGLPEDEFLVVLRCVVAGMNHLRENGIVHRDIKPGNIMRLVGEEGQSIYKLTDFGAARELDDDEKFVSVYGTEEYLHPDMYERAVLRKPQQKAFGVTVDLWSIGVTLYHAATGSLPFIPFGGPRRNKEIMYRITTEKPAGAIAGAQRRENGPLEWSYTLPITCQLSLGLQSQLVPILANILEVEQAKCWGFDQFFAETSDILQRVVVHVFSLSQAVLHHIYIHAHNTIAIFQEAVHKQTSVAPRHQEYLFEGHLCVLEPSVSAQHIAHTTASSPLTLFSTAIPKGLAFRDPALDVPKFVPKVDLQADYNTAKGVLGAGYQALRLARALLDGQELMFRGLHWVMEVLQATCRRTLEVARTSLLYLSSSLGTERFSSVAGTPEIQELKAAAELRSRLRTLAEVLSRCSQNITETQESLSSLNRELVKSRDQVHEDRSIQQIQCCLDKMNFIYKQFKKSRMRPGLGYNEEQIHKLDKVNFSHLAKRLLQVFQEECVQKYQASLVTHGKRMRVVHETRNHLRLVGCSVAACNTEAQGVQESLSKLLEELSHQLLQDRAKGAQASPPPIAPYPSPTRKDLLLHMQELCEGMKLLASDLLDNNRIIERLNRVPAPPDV
The note with it: at 0.1 µM.

For assay [11], the target named is T4, Inhibitor of nuclear factor kappa-B kinase subunit epsilon (Homo sapiens). The note with it: at 1 µM.
The target of assay [12] is T5, Serine/threonine-protein kinase Nek1 (Homo sapiens) (UniProt Q96PY6).
T5 sequence (whole entry): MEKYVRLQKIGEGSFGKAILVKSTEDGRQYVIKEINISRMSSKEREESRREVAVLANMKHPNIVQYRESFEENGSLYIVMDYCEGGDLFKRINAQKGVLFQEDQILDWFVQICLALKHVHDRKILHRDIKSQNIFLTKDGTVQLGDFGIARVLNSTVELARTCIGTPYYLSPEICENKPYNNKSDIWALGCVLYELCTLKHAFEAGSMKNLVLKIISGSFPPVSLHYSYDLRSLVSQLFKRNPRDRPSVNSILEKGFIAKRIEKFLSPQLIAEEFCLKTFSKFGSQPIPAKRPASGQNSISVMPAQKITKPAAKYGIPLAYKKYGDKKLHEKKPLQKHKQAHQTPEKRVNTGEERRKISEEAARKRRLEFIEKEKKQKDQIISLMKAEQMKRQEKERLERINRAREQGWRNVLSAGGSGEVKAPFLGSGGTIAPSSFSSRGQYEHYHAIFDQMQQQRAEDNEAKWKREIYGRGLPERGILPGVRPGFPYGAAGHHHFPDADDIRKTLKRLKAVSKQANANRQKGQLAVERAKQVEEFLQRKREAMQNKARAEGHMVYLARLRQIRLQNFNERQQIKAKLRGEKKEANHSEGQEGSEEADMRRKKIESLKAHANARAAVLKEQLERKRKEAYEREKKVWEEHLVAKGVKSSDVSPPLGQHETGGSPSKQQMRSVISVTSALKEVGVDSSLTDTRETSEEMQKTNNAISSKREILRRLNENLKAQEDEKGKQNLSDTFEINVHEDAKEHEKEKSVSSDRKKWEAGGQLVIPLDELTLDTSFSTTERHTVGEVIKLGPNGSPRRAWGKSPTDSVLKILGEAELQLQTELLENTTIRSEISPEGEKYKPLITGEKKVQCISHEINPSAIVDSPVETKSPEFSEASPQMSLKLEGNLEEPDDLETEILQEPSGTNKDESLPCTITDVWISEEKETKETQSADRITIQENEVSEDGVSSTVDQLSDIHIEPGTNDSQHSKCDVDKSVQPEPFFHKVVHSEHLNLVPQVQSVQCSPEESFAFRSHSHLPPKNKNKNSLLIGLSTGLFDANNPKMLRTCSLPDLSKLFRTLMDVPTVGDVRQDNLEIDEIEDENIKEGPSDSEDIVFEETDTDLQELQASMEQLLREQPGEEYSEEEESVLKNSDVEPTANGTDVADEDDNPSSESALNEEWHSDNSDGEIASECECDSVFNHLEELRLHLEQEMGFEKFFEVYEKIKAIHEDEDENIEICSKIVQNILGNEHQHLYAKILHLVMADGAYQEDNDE
The note with it: at 0.1 µM.

The target of assay [13] is T5, Serine/threonine-protein kinase Nek1 (Homo sapiens). The note with it: at 1 µM.
Assay [14] concerns the target T6, Serine/threonine-protein kinase Nek2 (Homo sapiens) (UniProt P51955).
T6 sequence (whole entry): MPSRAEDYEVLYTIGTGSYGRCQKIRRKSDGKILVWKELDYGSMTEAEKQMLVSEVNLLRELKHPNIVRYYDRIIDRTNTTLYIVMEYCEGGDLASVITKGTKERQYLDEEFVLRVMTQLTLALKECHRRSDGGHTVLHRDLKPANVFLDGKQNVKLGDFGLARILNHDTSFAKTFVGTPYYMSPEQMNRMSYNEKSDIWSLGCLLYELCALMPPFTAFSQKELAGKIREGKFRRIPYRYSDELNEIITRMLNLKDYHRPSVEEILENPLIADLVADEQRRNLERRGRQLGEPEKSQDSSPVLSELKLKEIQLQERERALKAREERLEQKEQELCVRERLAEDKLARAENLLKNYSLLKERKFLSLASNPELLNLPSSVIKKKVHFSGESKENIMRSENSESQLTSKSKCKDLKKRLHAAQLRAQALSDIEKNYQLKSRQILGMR
The note with it: at 0.1 µM.

Assay [15] has as its target T6, Serine/threonine-protein kinase Nek2 (Homo sapiens). The note with it: at 1 µM.
In assay [16] the target is Serine/threonine-protein kinase Nek6 (Homo sapiens) (UniProt Q9HC98). The note with it: at 0.1 µM.
For assay [17] the target is unchanged. The note with it: at 1 µM.
The target in assay [18] is Serine/threonine-protein kinase Nek7 (Homo sapiens) (UniProt Q8TDX7). The note with it: at 0.1 µM.
The target is the same in assay [19]. The note with it: at 1 µM.
Assay [20] has as its target T7, Serine/threonine-protein kinase Nek9 (Homo sapiens) (UniProt Q8TD19).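 Note: reported value is the mean percent inhibition of NEK9.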
T7 sequence (whole entry): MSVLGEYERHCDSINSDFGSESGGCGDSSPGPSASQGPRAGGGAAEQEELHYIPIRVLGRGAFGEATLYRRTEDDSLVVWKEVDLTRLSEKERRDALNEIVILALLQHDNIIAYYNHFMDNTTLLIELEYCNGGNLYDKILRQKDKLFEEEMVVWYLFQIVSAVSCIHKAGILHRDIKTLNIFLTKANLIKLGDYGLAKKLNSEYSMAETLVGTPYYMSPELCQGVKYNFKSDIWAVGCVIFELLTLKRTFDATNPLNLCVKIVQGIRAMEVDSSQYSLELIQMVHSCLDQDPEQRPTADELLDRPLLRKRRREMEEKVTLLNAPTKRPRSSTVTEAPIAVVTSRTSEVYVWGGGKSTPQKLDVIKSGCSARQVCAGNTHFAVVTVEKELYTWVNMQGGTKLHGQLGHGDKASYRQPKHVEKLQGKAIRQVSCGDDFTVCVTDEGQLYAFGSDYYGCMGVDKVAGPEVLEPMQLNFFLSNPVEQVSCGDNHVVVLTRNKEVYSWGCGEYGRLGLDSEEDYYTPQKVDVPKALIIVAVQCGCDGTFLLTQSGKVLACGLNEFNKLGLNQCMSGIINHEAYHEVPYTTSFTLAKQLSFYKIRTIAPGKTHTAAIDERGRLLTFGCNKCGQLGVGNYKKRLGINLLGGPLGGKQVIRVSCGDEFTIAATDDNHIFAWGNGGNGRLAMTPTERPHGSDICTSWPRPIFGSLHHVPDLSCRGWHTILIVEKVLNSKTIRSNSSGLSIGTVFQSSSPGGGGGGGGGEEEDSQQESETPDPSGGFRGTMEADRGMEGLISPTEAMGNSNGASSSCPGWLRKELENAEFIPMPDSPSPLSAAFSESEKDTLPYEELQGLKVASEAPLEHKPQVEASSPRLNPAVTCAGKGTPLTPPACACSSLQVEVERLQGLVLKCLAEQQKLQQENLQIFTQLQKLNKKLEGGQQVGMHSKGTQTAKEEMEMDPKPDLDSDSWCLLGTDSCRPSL
The note with it: at 0.1 µM.

Casein kinase II subunit alpha (Homo sapiens), sequence (P68400 whole entry, looked up): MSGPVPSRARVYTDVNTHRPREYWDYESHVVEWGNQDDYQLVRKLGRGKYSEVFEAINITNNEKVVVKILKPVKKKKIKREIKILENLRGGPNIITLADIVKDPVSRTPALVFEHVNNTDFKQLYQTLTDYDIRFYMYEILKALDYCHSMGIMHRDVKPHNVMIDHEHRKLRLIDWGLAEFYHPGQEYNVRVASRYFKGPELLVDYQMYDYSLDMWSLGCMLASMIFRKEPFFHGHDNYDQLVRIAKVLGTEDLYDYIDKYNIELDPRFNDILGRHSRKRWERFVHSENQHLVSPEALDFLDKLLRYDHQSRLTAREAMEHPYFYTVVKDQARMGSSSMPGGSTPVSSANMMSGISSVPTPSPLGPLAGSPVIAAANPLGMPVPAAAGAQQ
Serine/threonine-protein kinase Nek6 (Homo sapiens), sequence (Q9HC98 whole entry): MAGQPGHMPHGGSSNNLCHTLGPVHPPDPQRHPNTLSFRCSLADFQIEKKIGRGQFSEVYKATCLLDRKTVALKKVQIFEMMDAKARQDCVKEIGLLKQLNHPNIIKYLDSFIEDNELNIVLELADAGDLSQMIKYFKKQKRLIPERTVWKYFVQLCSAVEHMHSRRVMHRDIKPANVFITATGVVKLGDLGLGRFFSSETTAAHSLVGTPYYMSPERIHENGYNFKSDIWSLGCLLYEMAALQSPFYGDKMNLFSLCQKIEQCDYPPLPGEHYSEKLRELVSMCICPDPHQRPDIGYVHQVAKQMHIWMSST
Serine/threonine-protein kinase Nek7 (Homo sapiens), sequence (Q8TDX7 whole entry, looked up): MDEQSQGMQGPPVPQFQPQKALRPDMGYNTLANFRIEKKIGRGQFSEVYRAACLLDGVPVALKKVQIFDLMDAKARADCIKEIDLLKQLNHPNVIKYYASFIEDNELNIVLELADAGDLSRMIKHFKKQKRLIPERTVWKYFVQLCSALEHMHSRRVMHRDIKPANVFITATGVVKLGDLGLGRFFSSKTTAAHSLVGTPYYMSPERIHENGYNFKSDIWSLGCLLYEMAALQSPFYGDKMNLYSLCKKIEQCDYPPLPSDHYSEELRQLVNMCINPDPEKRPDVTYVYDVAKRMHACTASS
Sphingosine kinase 1 (Homo sapiens), sequence (Q9NYA1 whole entry): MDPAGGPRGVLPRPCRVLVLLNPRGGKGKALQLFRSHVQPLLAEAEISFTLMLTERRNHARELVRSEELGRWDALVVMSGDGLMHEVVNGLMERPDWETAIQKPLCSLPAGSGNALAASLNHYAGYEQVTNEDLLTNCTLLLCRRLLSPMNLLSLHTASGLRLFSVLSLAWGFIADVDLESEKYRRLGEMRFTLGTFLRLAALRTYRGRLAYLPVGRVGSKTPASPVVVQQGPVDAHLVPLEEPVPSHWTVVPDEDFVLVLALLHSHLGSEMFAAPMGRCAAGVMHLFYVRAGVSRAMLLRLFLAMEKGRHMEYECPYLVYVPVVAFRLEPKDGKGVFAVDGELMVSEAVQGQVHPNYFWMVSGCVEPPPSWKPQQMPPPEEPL

As to `COc1ccc(CNC(=O)c2ccc(-c3cc(-c4nnc(C)o4)ccc3C)cc2)cc1`, the inhibition in assay [1] was -0.2%; in [2], 1.04%; in [3], 0.14%; in [4], 6.07%; in assay [5], 16.4%; in [6], 2%. Further, the inhibition in assay [7] was found to be 7.25%; in assay [8] it was 1.12%; in assay [9] it was 4.56%; in [10], 5.88%; in assay [11], 3.56%; in assay [12] it was 3.38%. The inhibition is 1.51% in assay [13]; 1.12% in [14]; 3.44% in assay [15]; -0.69% in [16]; 4.26% in assay [17]; 1.72% in assay [18]. For the same compound, the inhibition in assay [19] was -1.14%; in assay [20] it was 1.2%.

What is called inhibition is the drop in the measured response relative to a control, in per cent.
